These results are taken from PubChem BioAssay (EPA / NIEHS).

Values joined by “and” are separate entries in the source; they are usually repeats but may differ in a detail not shown here. Equal values may be shown once. Records with an inconclusive call do not appear. A structure can be active in one record and inactive in another. Active and inactive are the calls of the source. Rule for the calls, unless noted: active = hit-call score of the fitted dose curve at least 0.9, where 1 is the maximum; inconclusive = response in the unintended direction; inactive = score below 0.9.

Read-out in experiment [1]: X-box binding protein 1 (XBP1), XBP1 (gene 7494)
The experiment is described as follows: LTEA_HepaRG_XBP1: Life Technologies and Expression Analysis (LTEA) Assay for X-box binding protein 1 (XBP1) using HepaRG (AID 2283540; active = hit-call score of the fitted dose curve at least 0.9, where 1 is the maximum; inactive = score below 0.9). The settings on record: mRNA level, 48 h; actives raise or lower the signal. Summed up:
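XBP1 transcript by qRT-PCR (housekeeping-normalized: ACTB, GAPDH, POLR2A) after 48 h chemical treatment of HepaRG cells, 8-point half-log series topping at 100 uM, vehicle 0.5% DMSO. Gain and loss of signal fitted relative to DMSO.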

Experiment [2] is described as follows: LTEA_HepaRG_LDH_cytotoxicity: Cytotoxicity Assessment in the Life Technologies and Expression Analysis (LTEA) Assay (AID 2283563).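 For AC50: LDH activity released into spent culture medium as a marker of cell death.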 Summed up:
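LDH release into culture medium read after 48 h chemical treatment of HepaRG cells. Duplicate wells, eight-point half-log series topping at 100 uM, 0.5% DMSO vehicle and baseline.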

Experiment [3] can be described thus: TOX21_p53_BLA_p2_viability: Viability Assessment in the Tox21 HCT-116 p53 Agonism Beta-lactamase Assay, Phase 2 (AID 2283591).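 Note: compound exposure lasted 16 h at 37 °C; actives lower the ATP signal meaning cytotoxicity.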 Summed up:
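HCT116 p53-bla cells, 4000/well, dosed after 5 h plating (217-fold dilution of DMSO stocks) and incubated 16 h at 37C. Viability taken as cellular ATP by CellTiter-Glo luminescence after 30 min RT; signal loss marks cytotoxicity.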

The target in experiment [4] is Cellular tumor antigen p53 (Homo sapiens) (UniProt P04637). As to the kind of experiment: TOX21_p53_BLA_p2_ratio: Tox21 HCT-116 p53 Agonism Beta-lactamase Assay, Ratio, Phase 2 (AID 2283592). Summed up: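 Read-out is the blue/green (460/530 nm, 405 nm excitation) ratio after 2 h CCF4-AM loading, fitted as gain versus DMSO. Compounds, pinned at 217-fold dilution from DMSO stocks, stayed 16 h on HCT-116 beta-lactamase reporter cells seeded 5 h earlier.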

The nature of experiment [5]: TOX21_p53_BLA_p3_viability: Viability Assessment in the Tox21 HCT-116 p53 Agonism Beta-lactamase Assay, Phase 3 (AID 2283593).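 Note: cells exposed to compound for 16 h before reading.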 Summed up:
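HCT116 cells, 4000/well, dosed 5 h after plating by pin transfer (217-fold dilution from DMSO stock) and incubated 16 h at 37C, 5% CO2. Viability read as ATP luminescence with CellTiter-Glo after 30 min at room temperature.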

Experiment [6] deals with Cellular tumor antigen p53 (Homo sapiens) (UniProt P04637). As to the kind of experiment: TOX21_p53_BLA_p3_ratio: Tox21 HCT-116 p53 Agonism Beta-lactamase Assay, Ratio, Phase 3 (AID 2283596). Summed up: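 Cells were seeded at 4000/well, rested 5 h at 37C, then dosed with DMSO compound solutions (217-fold dilution) for 16 h. CCF4-AM substrate was loaded for 2 h at room temperature, and the 460/530 nm emission ratio was fitted for gain of signal versus DMSO.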

A short description of experiment [7]: TOX21_p53_BLA_p4_viability: Viability Assessment in the Tox21 HCT-116 p53 Agonism Beta-lactamase Assay, Phase 4 (AID 2283597).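 Note: hits lower the luminescence signal meaning cytotoxicity.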 Summed up: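 Cytotoxicity as reduced cellular ATP (CellTiter-Glo luminescence, 30 min room temperature), measured in the same wells following the CCF4 FRET p53 reading. Human HCT-116 cells received compounds in DMSO (217-fold dilution) for 16 h.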

Experiment [8] has as its target Cellular tumor antigen p53 (Homo sapiens) (UniProt P04637). The experiment is described as follows: TOX21_p53_BLA_p5_ratio: Tox21 HCT-116 p53 Agonism Beta-lactamase Assay, Ratio, Phase 5 (AID 2283599). Summed up: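 HCT-116 p53-bla cells (4000/well) plated 5 h, dosed with compound (217-fold DMSO dilution) for 16 h at 37 C; CCF4-AM substrate 2 h at room temperature. Activity is the 460/530 nm emission ratio (405 nm excitation), fitted in gain-of-signal direction versus DMSO.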

The nature of experiment [9]: TOX21_p53_BLA_p5_viability: Viability Assessment in the Tox21 HCT-116 p53 Agonism Beta-lactamase Assay, Phase 5 (AID 2283600). Summed up: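 Viability came from CellTiter-Glo ATP luminescence, read after 30 min at room temperature. Before this, HCT-116 p53-bla cells (4000/well) had 16 hours of compound exposure at 37C, with DMSO stocks diluted 217-fold on transfer.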

Sequence of Cellular tumor antigen p53 (Homo sapiens) (P04637 whole entry, looked up): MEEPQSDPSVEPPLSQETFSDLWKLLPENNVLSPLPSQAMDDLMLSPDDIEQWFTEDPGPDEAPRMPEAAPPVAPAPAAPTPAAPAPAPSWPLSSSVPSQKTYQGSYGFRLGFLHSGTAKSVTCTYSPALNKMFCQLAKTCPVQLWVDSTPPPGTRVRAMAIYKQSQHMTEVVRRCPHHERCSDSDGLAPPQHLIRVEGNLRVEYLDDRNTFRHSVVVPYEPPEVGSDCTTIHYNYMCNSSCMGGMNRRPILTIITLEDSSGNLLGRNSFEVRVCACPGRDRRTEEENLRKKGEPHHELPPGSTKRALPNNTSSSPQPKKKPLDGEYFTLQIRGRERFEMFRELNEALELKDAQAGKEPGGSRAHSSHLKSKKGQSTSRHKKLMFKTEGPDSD

For `CS(=O)(=O)c1ccc(C(=O)C2C(=O)CCCC2=O)c([N+](=O)[O-])c1`, the outcome in [1], in experiment [2], in [3], in [4], in experiment [5] and in experiment [6] was inactive. Besides, the compound was called inactive in experiment [7], in experiment [8] and in experiment [9].

As for `CC1(C)C(C(=O)OC(C#N)c2cccc(Oc3ccccc3)c2)C1(C)C` (stereo not drawn), the result in experiment [1], in experiment [2], in experiment [3], in experiment [4], in [5] and in experiment [6] was inactive. Besides, the compound was classed as inactive in experiment [7] and in experiment [8].

For the compound `OC(c1ccc(Cl)cc1)(c1ccc(Cl)cc1)C(Cl)(Cl)Cl`, the AC50 in experiment [1] was 82.1 µM (active); in [2], 74.3 µM (active); in [3], 77.9 µM (active); in experiment [5] it was 38.8 µM (active); in experiment [6], 49.6 µM (active); in experiment [7] it was 86.7 µM (active). Besides, the AC50 in [8] is 89.8 µM (active). The result in experiment [4] was inactive.

For the compound `CCOP(=O)(OCC)Oc1nc(Cl)c(Cl)cc1Cl`, the concentration at half-maximal activity (AC50) in [1] was 83.1 µM (active); in experiment [8], 38.3 µM (active). Also, the call in [2], in experiment [3], in experiment [4], in experiment [5], in experiment [6] and in experiment [7] was inactive.

As for `CC(C)=CC1C(C(=O)OCc2coc(Cc3ccccc3)c2)C1(C)C` (stereo not drawn), the result in experiment [1] and in experiment [2] was inactive.

Regarding `CCCCC(C#N)(Cn1cncn1)c1ccc(Cl)cc1` (stereo not drawn), the result in experiment [1], in experiment [2], in experiment [3], in experiment [4], in [5] and in experiment [6] was inactive. In addition, the compound was classed as inactive in [7] and in [8].

`CC(C)N1C(=O)c2ccccc2NS1(=O)=O`: the outcome in experiment [1], in experiment [2], in [3], in [4], in experiment [5] and in [6] was inactive. For the same compound, the call in experiment [7], in [8] and in experiment [9] was inactive.

Turning to `COCc1cnc(C2=NC(C)(C(C)C)C(=O)N2)c(C(=O)O)c1` (stereo not drawn), the compound was called inactive in [1] and in [2].

Take `CCOc1cc(C(C)(C)C)ccc1C1COC(c2c(F)cccc2F)=N1` (stereo not drawn): the call in experiment [1] and in experiment [2] was inactive.

With `Cn1c(-c2ccccc2)cc(-c2ccccc2)[n+]1C`, the outcome in [1], in experiment [3], in experiment [4], in experiment [5], in [6] and in experiment [7] was inactive. In experiment [8], the result was inactive. Moreover, the figures for the AC50 in experiment [2] and in [4] were 66.1 µM (active) and 24.2 µM (active), respectively.

As to `CCCCC(O)(Cn1cncn1)c1ccc(Cl)cc1Cl` (stereo not drawn), the compound was called inactive in [1], in [2], in experiment [3], in experiment [4], in [5] and in experiment [6]. Besides, the concentration at half-maximal activity (AC50) in experiment [7] is 82 µM (active); in experiment [8], 72.8 µM (active).

Take `COc1ccc(-c2ccccc2)cc1NNC(=O)OC(C)C`: the result in [1], in [2], in experiment [3], in experiment [4], in experiment [5] and in [6] was inactive. Moreover, the call in [7], in [8] and in experiment [9] was inactive.

With `COCC(=O)N(c1c(C)cccc1C)C(C)C(=O)OC` (stereo not drawn), the compound was classed as inactive in [1], in [2], in experiment [3], in experiment [4], in experiment [5] and in experiment [6]. Also, the compound was classed as inactive in [7], in [8] and in [9].

Turning to `O=C1C2CC=CCC2C(=O)N1SC(Cl)(Cl)Cl` (stereo not drawn), the compound was classed as inactive in experiment [1], in [3], in experiment [4], in [5], in experiment [6] and in experiment [7]. The result in [8] and in [9] was inactive. The AC50 in experiment [2] was 74.5 µM (active); in experiment [3] it was 25.6 µM (active); in [4], 4.12 µM (active) and 7.62 µM (active); in experiment [6] it was 77.7 µM (active) and 6.5 µM (active); in experiment [7], 18.1 µM (active); in [8], 19.5 µM (active).

With `CCOC(=O)C(C)OC(=O)c1cc(Oc2ccc(C(F)(F)F)cc2Cl)ccc1[N+](=O)[O-]` (stereo not drawn), the compound was called inactive in [1], in experiment [2], in experiment [3], in [4], in experiment [5] and in experiment [6]. Further, the compound was classed as inactive in [7] and in experiment [8].

As for `O=C(O)c1c(Cl)ccc2cc(Cl)cnc12`, the compound was called inactive in experiment [1] and in experiment [2].

Turning to `CC1(C)CCC(=Cc2ccc(Cl)cc2)C1(O)Cn1cncn1` (stereo not drawn), the result in experiment [1], in experiment [2], in [3], in experiment [4], in experiment [5] and in experiment [6] was inactive. In addition, the compound was called inactive in [7] and in experiment [8].

Broadly, the AC50 is the concentration giving half of the maximal activity seen.
